Experimental findings from PubChem BioAssay AID1490 (National Center for Advancing Translational Sciences (NCATS), 2009) are described below.

Among all 310,000 compounds or so, about 11,000 (3.5%) were called active. Another 4% or so got no clear call; they are omitted. The sample holds actives, similar compounds and a random draw of the others, so the mix is not that of the screen. Values without a mark were called inactive. Calls follow the shape of the dose curve; as a rule, active = well fitted inhibition curve with a large enough effect; inconclusive = small, poorly fitted or top-dose-only effect, or another doubt; inactive = no such curve, though single readings can be large or run the other way. Non-standard residues stand in square brackets, D forms with d. Residues, ends and D or L forms follow the SMILES beside them. *: point of attachment. PhAc = O=C(Cc1ccccc1)*
Potency is read from the fitted curve at half-maximal effect.

The target in this test is 4'-phosphopantetheinyl transferase ffp (Bacillus subtilis) (UniProt Q9F4F7). As to the kind of experiment: qHTS Assay for Inhibitors of Bacillus subtilis Sfp phosphopantetheinyl transferase (PPTase).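 Also: the enzyme is Sfp with the accession as filed and its product quenches rhodamine fluorescence.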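 As to largest response in the series, negative = inhibition: 0% = enzyme reaction without inhibitor and -100% = no enzyme wells.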 The conditions noted are these: Biochemical Sfp PPTase activity. In outline: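 With Hepes-Na pH 7.6 buffer containing 10 mM MgCl2, Sfp (15 nM) modified BHQ-2-YbbR (12.5 uM) using rhodamine-CoA (5 uM). Two reads 30 minutes apart at 525/598 nm yielded each well's rate.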
In the case of `COc1ccc(NC(=O)C2C3CCC(O3)C2C(=O)O)cc1OC` (stereo not drawn), the largest response in the series, negative = inhibition is -8.26%.

With `Cc1cc(NC(=O)CCC(=O)N(CC(=O)NCC2CCCO2)c2ccccc2)no1` (stereo not drawn), the largest response in the series, negative = inhibition is -5.59%. For the molecule `O=S(=O)(Nc1ccc2nc(-c3ccco3)[nH]c2c1)c1ccccc1`, the Potency is 28.2 µM (active). `CCCC(C(=O)NC1CCCC1)N(C(=O)Cn1nnc(-c2ccc(C)o2)n1)c1cccc(O)c1` (stereo not drawn): the largest response in the series, negative = inhibition was -2.43%.

As for `COc1ccccc1CCNC(=O)C1CCN(C(=O)/C=C/c2ccccc2)CC1`, the largest response in the series, negative = inhibition was -8.37%. Same read-out and setting: the result for `CCOC(=O)CSC1=C(C#N)C(c2sccc2C)CC(=O)N1` (stereo not drawn) reads 10.2%; that for `O=C(c1ccccc1F)N1CCN(S(=O)(=O)c2ccc(Br)cc2)CC1`, 9.87%; that for `Cc1ccc(C)c(OCCC(=O)OCC(=O)N2CCN(c3ccccc3)CC2)c1`, -6.17%. On the same count and under the same terms, the result for `CC(C)(COC(=O)Nc1ccccc1)COC(=O)Nc1ccccc1` reads 5.47%. As to `Cc1cccc(OP(=O)(Nc2c(C)n(C)n(-c3ccccc3)c2=O)Oc2cccc(C)c2)c1`, the largest response in the series, negative = inhibition is 2%. Regarding `CCCCN=C1C([N+](=O)[O-])=CC=C2C1=NC1(CCCCC1)N2O`, the Potency was 28.2 µM (active).

Consider `O=C(NCc1ccco1)c1ccc([N+](=O)[O-])cc1Cl`, for which the largest response in the series, negative = inhibition is 22.8%. With `Cc1c(C(=O)N(C)CCc2cnn(C)c2)oc2c(F)cccc12`, the largest response in the series, negative = inhibition is 4.37%. On the same count and under the same terms, as for `Cc1cc([N+](=O)[O-])ccc1NC(=O)c1ccc(NC(=O)C(C)C)cc1`, the figure is 6.44%.

As for `CNc1nnc(-c2ccco2)s1`, the largest response in the series, negative = inhibition is 5.68%. Same read-out and setting: as for `CCOC(=O)C1CCCN(CCSc2ccc(C)cc2)C1` (stereo not drawn), the figure is 12.5%. With `O=C1CCC(=O)N(O)CCCCCNC(=O)CCC(=O)N(O)CCCCCNC(=O)CCC(=O)N(O)CCCCCN1`, the Potency was 89.1 µM (active).

Regarding `O=C(CSc1nnc(-c2cccnc2)n1Cc1ccco1)c1ccc(Cl)c(Cl)c1`, the Potency was 28.2 µM (active).

As for `CCCOc1ccc(/C(O)=C2/C(=O)C(=O)N(CCN(C)C)C2c2ccc(OC)c(OC)c2)cc1` (stereo not drawn), the Potency was 79.4 µM (active).

On to `Cc1cc(=O)[nH]c(=S)[nH]1`, for which the Potency was 31.6 µM (active).

Regarding `COc1ccc(CCNC(=O)c2nnc(CS(=O)(=O)c3ccccc3)o2)cc1OC`, the largest response in the series, negative = inhibition is 9.29%. On the same count and under the same terms, as for `Cc1cc(C)n(-c2ccc(NC(=O)C3CCCCN3C(=O)c3cccs3)cc2)n1` (stereo not drawn), the figure is 4.09%; as for `O=C(Nc1nc2c(F)cc(F)cc2s1)C1COc2ccccc2O1` (stereo not drawn), -2.2%.

Turning to `O=C(Cn1cc(/C=N/NC(=O)c2cccc(C(F)(F)F)c2)c2ccccc21)Nc1ccc(F)cc1`, the Potency was 20 µM (active). For the molecule `CC1CC(C)CN(C(=O)CCNC(=O)Cn2cnc3ccccc3c2=O)C1` (stereo not drawn), the largest response in the series, negative = inhibition is -7.35%. Turning to `O=C(Nc1nnc(C2=COCCO2)o1)c1ccc([N+](=O)[O-])s1`, the largest response in the series, negative = inhibition is 5.3%.

Consider `Cn1c(Cc2cccs2)nnc1SCC(=O)Nc1ccccc1`, for which the largest response in the series, negative = inhibition is 11.4%. `O=C(NC1CCCCC1)c1cc(C2CC2)on1`: the largest response in the series, negative = inhibition is 2.59%. The same measure, in the same setting: as for `O=C(NC(=S)NC1CCS(=O)(=O)C1)c1cccc([N+](=O)[O-])c1` (stereo not drawn), the figure is -2.6%; as for `COc1ccccc1CN1CCN(C(c2ccccc2)c2ccccc2)CC1`, -9.22%. For the molecule `CCCOc1ccc(Cn2c(O)cc(=O)[nH]c2=O)cc1`, the Potency was 44.7 µM (active). As for `O=C(NC(=S)Nc1ccc(Cl)cc1Cl)C1CC1`, the largest response in the series, negative = inhibition was 8.51%. As for `Cc1ccc(/C=C/C(=O)Nc2ccc([N+](=O)[O-])c(NC(=O)/C=C/c3ccc(C)o3)c2)o1`, the Potency was 17.8 µM (active). Take `CCc1cccc(C)c1NC(=O)CSc1nnc(-c2ccco2)n1N`: the largest response in the series, negative = inhibition was -3.08%. With `CC(=O)Nc1ccc(S(=O)(=O)N2CCC(NC(=O)c3ccccc3)CC2)cc1`, the largest response in the series, negative = inhibition is 22.8%. Consider `O=S(=O)(c1ccc(Cl)s1)N1CCC2(CC1)OCCO2`, for which the largest response in the series, negative = inhibition is 23.5%. The same measure, in the same setting: the result for `COc1ccc(CCN2CC(C(=O)NCCN3CCNC3=O)CCC2=O)cc1` (stereo not drawn) reads 19%; that for `O=C(c1ccncc1)c1ccc([N+](=O)[O-])cc1`, 13.2%; that for `CCOc1ccc(-n2c(SCC(=O)Nc3ccc(OC)cc3)nc3sc4c(c3c2=O)CCN(C)C4)cc1`, -4.55%.

As to `COc1ccc(C(C(=O)NC2CCCC2)N(CCCO)C(=O)Cn2nnc(-c3ccc(C)o3)n2)cc1` (stereo not drawn), the largest response in the series, negative = inhibition was 1.56%. For `O=C(/C=C/c1ccc(Cl)cc1)NCCCn1ccnc1`, the largest response in the series, negative = inhibition was -28%. Still for that read-out and setting: as for `COc1ccc2c(c1)N(C)/C(=C1/SC(=S)N(NC(C)=O)C1=O)S2`, the figure is -12.7%. For `N#Cc1c(N)sc2c1CCN(C(=O)OCc1ccccc1)C2`, the Potency was 20 µM (active).

As to `O=C(CC(n1cncn1)C(Cl)(Cl)Cl)c1ccc([N+](=O)[O-])cc1` (stereo not drawn), the Potency is 44.7 µM (active).

Regarding `O=C(CN1CCN(c2ccc(O)cc2)CC1)Nc1cc(S(=O)(=O)N2CCOCC2)ccc1Cl`, the Potency is 79.4 µM (active). Regarding `CCN(CC)CCCCn1c(-c2ccccc2)nc2c(N3CCOCC3)nc(C)nc21`, the largest response in the series, negative = inhibition is 39.5%.

Consider `CCc1c(C)sc(NC(=O)c2ccc(Br)o2)c1C(=O)OC`, for which the largest response in the series, negative = inhibition was -4.91%. Take `CCN(CC(=O)Nc1ccc(S(=O)(=O)N2CCCC2)cc1)CC(=O)Nc1cccc(OC)c1`: the Potency is 79.4 µM (active). On to `COc1ccc(CC(=O)N/N=C/c2cc([N+](=O)[O-])cc(Br)c2O)cc1`, for which the largest response in the series, negative = inhibition was 23.5%.

Take `Cc1cccc(-c2nc3ccc(C(=O)NCCN4CCN(C)CC4)cc3nc2-c2cccc(C)c2)c1`: the Potency is 50.1 µM (active). On to `O=C1[C@H]2[C@H]3[C@H](O)[C@H](O)C/C(=N/OCc4ccccc4)[C@H]3CC[C@@H]2C(=O)N1Cc1ccccc1`, for which the largest response in the series, negative = inhibition is -7.38%. The same measure, in the same setting: as for `CN(C)S(=O)(=O)c1ccc(N2CCCC2)c(C(=O)Nc2cccc(F)c2)c1`, the figure is -1.67%; as for `NS(=O)(=O)c1ccc(NC(=S)NC(=O)c2cccnc2)cc1`, -95.1%; as for `O=S(=O)(Cc1nnnn1-c1ccc(Br)cc1)c1ccc(F)cc1`, 6.04%.

For the molecule `NNC(=O)CNC(c1ccccc1)c1cc(Cl)ccc1NC(=O)c1ccccc1` (stereo not drawn), the largest response in the series, negative = inhibition was 5.82%. Still for that read-out and setting: the result for `O=C(CCn1nnnc1CN1CCOCC1)N1CCC(c2ccccc2Cl)C1` (stereo not drawn) reads 10.9%. `CC(=O)N1CCN(CC(=O)Nc2ccc(C)c(F)c2)CC1`: the largest response in the series, negative = inhibition was -24.9%.

As for `c1nnc2c3c4c(sc3ncn12)CCC4`, the largest response in the series, negative = inhibition is -1.58%.

With `Cc1noc(C)c1/C=N/Nc1ccc2ccccc2n1`, the largest response in the series, negative = inhibition is 25.3%. In the case of `O=C(Nc1ccc(S(=O)(=O)NCC2CCCO2)cc1)c1ccc(F)cc1` (stereo not drawn), the largest response in the series, negative = inhibition was 10.5%. For `Cc1ccc(C(=O)c2c(NC(=O)c3ccccc3)sc(C)c2C)cc1`, the Potency is 28.2 µM (active). With `CCCCC(c1nnnn1CS(=O)(=O)c1ccc(C)cc1)N1CCC(C(N)=O)CC1` (stereo not drawn), the largest response in the series, negative = inhibition is 13.9%. Consider `O=C1CCCN1CCCNC(=S)Nc1ccc(F)c(Cl)c1`, for which the Potency was 14.1 µM (active). For the molecule `CCCCOC(=O)CNc1nnc(SCC(=O)OCC)[nH]c1=O`, the Potency was 20 µM (active). In the case of `N#C/C(=C\c1ccc(N2CCOCC2)o1)C(=O)N1CCOCC1`, the largest response in the series, negative = inhibition is -13.7%. On the same count and under the same terms, the result for `O=C(CSc1ncccn1)NCCc1ccccc1` reads 18.5%. Consider `Nc1ccc(Nc2ccccc2)cc1`, for which the Potency is 56.2 µM (active). Take `COc1ccc(NC(=O)C2CCC(CNC(=O)[C@@H]3Cc4ccccc4CN3)CC2)cc1` (stereo partly drawn): the largest response in the series, negative = inhibition is 7.97%.

As for `COc1cccc(S(=O)(=O)NCc2ccc(C(=O)NCc3ccccn3)cc2)c1`, the largest response in the series, negative = inhibition is 12.9%. Same read-out and setting: as for `CCOC(=O)C(C)n1cnc2c(nnn2-c2ccc(F)cc2)c1=O` (stereo not drawn), the figure is 8.12%. On the same count and under the same terms, as for `CCN1/C(=C/c2ccc3ccc(C)cc3[n+]2CC)Sc2ccccc21`, the figure is -8.02%; as for `COc1ccc(-c2nc(SCC(=O)N3CCOCC3)n[nH]2)cc1`, 18.2%; as for `Cc1ccc(Cc2c(C)nc3nc(SCC(=O)NCCN4CCOCC4)nn3c2C)cc1`, -2.31%. Turning to `Cc1nc2c(-c3ccc(F)cc3)c(C)nn2c(C)c1CCC(=O)NCc1ccco1`, the largest response in the series, negative = inhibition was -2.36%.

For `O=C(O)c1cc(S(=O)(=O)N(Cc2ccccc2)c2ccccc2)ccc1Cl`, the largest response in the series, negative = inhibition is 19%. The same measure, in the same setting: the result for `CC(C)(C)c1ccc(C(CC(=O)O)NS(=O)(=O)Cc2ccccc2)cc1` (stereo not drawn) reads -0.492%; that for `CS(=O)(=O)c1ccc(Cl)c(NC(=O)Nc2ccccc2)c1`, 7.87%; that for `Cc1cc(C(=O)Nc2c(C)nn(Cc3ccccc3)c2C)on1`, 18.5%. Same read-out and setting: as for `Cc1ccc(NC(=O)CSc2nnc(-c3cnccn3)n2Cc2ccco2)cc1C`, the figure is -38.6%; as for `COC(=O)[C@@]1(Cc2ccc(F)cc2)[C@H]2c3cc(C(=O)N(C)C)n(CCc4c[nH]c5ccc(OC)cc45)c3C[C@H]2CN1C(=O)c1ccccc1`, 0.76%. As to `COc1ccc(N2CCC(N3CCN(C)C(CCO)C3)CC2)cc1` (stereo not drawn), the largest response in the series, negative = inhibition is -5.05%. The same measure, in the same setting: the result for `CC(C)C[C@@H](NC(=O)[C@H]1CCCN1C(=O)Cc1ccccc1)C(N)=O` (PhAc-[dP]-[dL]-NH2) reads 21.3%; that for `O=C(Nc1nnc(-c2ccc(F)cc2)s1)c1c(F)cccc1Cl`, 11.5%. Still for that read-out and setting: as for `CCn1cc(C(=O)N2CC(C)CC(C)C2)c(=O)c2cc(S(=O)(=O)N3CCCC3)ccc21` (stereo not drawn), the figure is 3.15%. As for `CCCCNC(=O)c1ccccc1NC(=O)c1ccccc1N(C)S(C)(=O)=O`, the Potency was 50.1 µM (active). Regarding `CCN(C(=O)c1cc([N+](=O)[O-])ccc1NCc1cccnc1)c1ccccc1`, the largest response in the series, negative = inhibition is -0.174%. For `COc1ccc(/C=C/c2c(-c3cccc(C)c3)oc3ccc(-c4ccc5c(c4)OCO5)cc23)cc1`, the largest response in the series, negative = inhibition was 1.24%.

Regarding `O=C(N/N=C\C1CC=CCC1)c1ccc(Br)o1` (stereo not drawn), the largest response in the series, negative = inhibition is 5.57%.
